Over roughly 2,900 compounds, “NF-kB SEAP reporter activity, fold change vs agonist alone” has its median near 0.99; the highest 2% begin near 2.6. This is one part of a sample in which the highest values are shown more often than they occur.
Columns and labels:
RAW-Dual [1] = test: NF-kB SEAP reporter activity, fold change vs agonist alone; cytotoxicity flag (confluency mask): cytotoxic (confluency <70% of control); higher = enhanced NF-kB activity
How it was run: (§1)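 After 50 nL of library stock was delivered by pin tool to RAW-Dual macrophages (50,000 cells/well, DMEM, 384-well plates), a PRR agonist was added 1 h later and the plates were kept at 37 °C, 5% CO2. Twenty hours later, IRF was read from supernatant by QuantiLuc luminescence and NF-κB by QuantiBlue absorbance at 620 nm. Reporter activity is stated as fold change over agonist-alone wells. Wells with IncuCyte confluency under 70% of agonist controls in both mask sets were counted as cytotoxic.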

RAW-Dual [2] = test: NF-kB SEAP reporter activity, fold change vs agonist alone; higher = enhanced NF-kB activity; details: cytotoxicity flag (confluency mask): not cytotoxic
How it was run: as §1

RAW-Dual [3] = test: NF-kB SEAP reporter activity, fold change vs agonist alone; cytotoxicity flag (confluency mask): not cytotoxic; higher = enhanced NF-kB activity
How it was run: as §1

[4] = agonist: ODN 1826 (TLR9) 0.5 ug/mL
[5] = agonist: Pam2CSK4 (TLR2/6) 0.1 ug/mL
[6] = agonist: Pam3CSK4 (TLR2/1) 0.1 ug/mL
[7] = library stock concentration (final ~1000-fold dilution): 10 mM, agonist: Imiquimod (TLR7) […]
[8] = library stock concentration (final ~1000-fold dilution): 10 mM, agonist: MPLA (TLR4) […]

COc1ccc(C=Cc2cc(OC)c(OC)c(OC)c2)cc1OP(=O)(O)O (library stock concentration (final ~1000-fold dilution): 10 mM water)
NF-kB SEAP reporter activity (RAW-Dual [1]; agonist: LPS (TLR4) 0.1 ug/mL): 5.99 | NF-kB SEAP reporter activity (RAW-Dual [1]; [4]): 2.48 | NF-kB SEAP reporter activity (RAW-Dual [1]; [5]): 2.34 | NF-kB SEAP reporter activity (RAW-Dual [1]; [6]): 2.65

CCC(C)C(NC(=O)C(CCCCN)NC(=O)C(CCC(=O)O)NN)C(=O)NC(CCC(N)=O)C(=O)NC(C)C(=O)NC(CCCCN)C(=O)N1CCCC1C(=O)NC(C)C(=O)C(=O)C(CC(C)C)NC(=O)C(CCC(N)=O)NC(=O)C(NC(=O)C(NC(=O)C(CCCNC(=N)N)NC(=O)C(Cc1ccccc1)NC(=O)C(CCCCNNC(Cc1ccccc1)C(=O)NC(CO)C(=O)NC(CCC(=O)O)C(=O)NC(CO)C(=O)NC(C(=O)NC(CC(N)=O)C(=O)NC(C=O)CO)C(C)O)NC(=O)C(Cc1ccccc1)NC(=O)C(CO)NC(=O)C(CCC(=O)O)NC(=O)C(CO)NC(=O)C(NC(=O)C(CC(N)=O)NC(=O)C(N)CO)C(C)O)C(C)C)C(C)O (stereo not given)
NF-kB SEAP reporter activity (RAW-Dual [2]; library stock concentration (final ~1000-fold dilution): 10 mM water, agonist: Imiquimod (TLR7) […]): 0.927 | NF-kB SEAP reporter activity (RAW-Dual [2]; library stock concentration (final ~1000-fold dilution): 10 mM water, agonist: MPLA (TLR4) […]): 1.03

CCC(C)C(NC(=O)C(CCCCN)NC(=O)C(CCC(=O)O)NN)C(=O)NC(CCC(N)=O)C(=O)NC(C)C(=O)NC(CCCCN)C(=O)N1CCCC1C(=O)NC(C)C(=O)C(=O)C(CC(C)C)NC(=O)C(CCC(N)=O)NC(=O)C(NC(=O)C(NC(=O)C(CCCNC(=N)N)NC(=O)C(Cc1ccccc1)NC(=O)C(CCCCNNC(Cc1ccccc1)C(=O)NC(CO)C(=O)NC(CCC(=O)O)C(=O)NC(CO)C(=O)NC(C(=O)NC(CC(N)=O)C(=O)NC(C=O)CO)C(C)O)NC(=O)C(Cc1ccccc1)NC(=O)C(CO)NC(=O)C(CCC(=O)O)NC(=O)C(CO)NC(=O)C(NC(=O)C(CC(N)=O)NC(=O)C(N)CO)C(C)O)C(C)C)C(C)O (stereo not given) (library stock concentration (final ~1000-fold dilution): 10 mM water)
NF-kB SEAP reporter activity (RAW-Dual [3]; agonist: LPS (TLR4) 0.1 ug/mL): 1.1 | NF-kB SEAP reporter activity (RAW-Dual [3]; [4]): 1.16 | NF-kB SEAP reporter activity (RAW-Dual [3]; [5]): 1.13 | NF-kB SEAP reporter activity (RAW-Dual [3]; [6]): 1.74

O=c1cc(-c2ccc(O)cc2)oc2c(C3OC(CO)C(O)C(O)C3O)c(O)cc(O)c12 (stereo not given) (library stock concentration (final ~1000-fold dilution): 10 mM)
NF-kB SEAP reporter activity (RAW-Dual [3]; agonist: LPS (TLR4) 0.1 ug/mL): 0.978 | NF-kB SEAP reporter activity (RAW-Dual [3]; [4]): 0.919 | NF-kB SEAP reporter activity (RAW-Dual [3]; [5]): 1 | NF-kB SEAP reporter activity (RAW-Dual [3]; [6]): 1.31

O=c1cc(-c2ccc(O)cc2)oc2c(C3OC(CO)C(O)C(O)C3O)c(O)cc(O)c12 (stereo not given)
NF-kB SEAP reporter activity (RAW-Dual [2]; [7]): 0.887 | NF-kB SEAP reporter activity (RAW-Dual [2]; [8]): 0.994

N#Cc1cc(N2CCC(C(=O)N3N=CCC3c3cc(F)cc(F)c3)CC2)ncn1 (stereo not given)
NF-kB SEAP reporter activity (RAW-Dual [2]; [7]): 1.09 | NF-kB SEAP reporter activity (RAW-Dual [2]; [8]): 1.26

N#Cc1cc(N2CCC(C(=O)N3N=CCC3c3cc(F)cc(F)c3)CC2)ncn1 (stereo not given) (library stock concentration (final ~1000-fold dilution): 10 mM)
NF-kB SEAP reporter activity (RAW-Dual [3]; agonist: LPS (TLR4) 0.1 ug/mL): 1.25 | NF-kB SEAP reporter activity (RAW-Dual [3]; [4]): 1.05 | NF-kB SEAP reporter activity (RAW-Dual [3]; [5]): 0.796 | NF-kB SEAP reporter activity (RAW-Dual [3]; [6]): 0.84

Cn1cc(-c2[nH]c3cc(NC(=O)C(N)C4CCCCC4)cc4c3c2C=NNC4=O)cn1 (stereo not given) (library stock concentration (final ~1000-fold dilution): 10 mM)
NF-kB SEAP reporter activity (RAW-Dual [3]; agonist: LPS (TLR4) 0.1 ug/mL): 3.51 | NF-kB SEAP reporter activity (RAW-Dual [3]; [4]): 2.74 | NF-kB SEAP reporter activity (RAW-Dual [3]; [5]): 1.6 | NF-kB SEAP reporter activity (RAW-Dual [3]; [6]): 1.8

Cn1cc(-c2[nH]c3cc(NC(=O)C(N)C4CCCCC4)cc4c3c2C=NNC4=O)cn1 (stereo not given)
NF-kB SEAP reporter activity (RAW-Dual [2]; [7]): 2.17 | NF-kB SEAP reporter activity (RAW-Dual [2]; [8]): 2.16

CC(C)C(NC(=O)C(CC(=O)O)NC(=O)C(CCCCN)NC(=O)C(N)CCCNC(=N)N)C(=O)NC(Cc1ccc(O)cc1)C(=O)O (stereo not given)
NF-kB SEAP reporter activity (RAW-Dual [2]; [7]): 1.14 | NF-kB SEAP reporter activity (RAW-Dual [2]; [8]): 0.967

CC(C)C(NC(=O)C(CC(=O)O)NC(=O)C(CCCCN)NC(=O)C(N)CCCNC(=N)N)C(=O)NC(Cc1ccc(O)cc1)C(=O)O (stereo not given) (library stock concentration (final ~1000-fold dilution): 10 mM)
NF-kB SEAP reporter activity (RAW-Dual [3]; agonist: LPS (TLR4) 0.1 ug/mL): 1.27 | NF-kB SEAP reporter activity (RAW-Dual [3]; [4]): 1.1 | NF-kB SEAP reporter activity (RAW-Dual [3]; [5]): 1.19 | NF-kB SEAP reporter activity (RAW-Dual [3]; [6]): 1.17

CNC(=O)C(NC(=O)C(CC(C)C)C(O)C(=O)NO)C(C)(C)C (stereo not given)
NF-kB SEAP reporter activity (RAW-Dual [2]; [7]): 1.08 | NF-kB SEAP reporter activity (RAW-Dual [2]; [8]): 1.38

COc1cc(-c2cc(-c3ccc(Cl)cc3)nc(=O)[nH]2)ccc1O
NF-kB SEAP reporter activity (RAW-Dual [2]; [7]): 1.09 | NF-kB SEAP reporter activity (RAW-Dual [2]; [8]): 1.15

Oc1c(F)cc(-c2cnccc2-c2ccc(N3CCOCC3)cc2)cc1F
NF-kB SEAP reporter activity (RAW-Dual [2]; [7]): 1.08 | NF-kB SEAP reporter activity (RAW-Dual [2]; [8]): 0.911

CCN(CC)CC#CCOC(=O)C(O)(c1ccccc1)C1CCCCC1.Cl (stereo not given) (library stock concentration (final ~1000-fold dilution): 10 mM)
NF-kB SEAP reporter activity (RAW-Dual [3]; agonist: LPS (TLR4) 0.1 ug/mL): 2.01 | NF-kB SEAP reporter activity (RAW-Dual [3]; [4]): 0.958 | NF-kB SEAP reporter activity (RAW-Dual [3]; [5]): 0.963 | NF-kB SEAP reporter activity (RAW-Dual [3]; [6]): 1.3

COc1cc(-c2cc(-c3ccc(Cl)cc3)nc(=O)[nH]2)ccc1O (library stock concentration (final ~1000-fold dilution): 10 mM)
NF-kB SEAP reporter activity (RAW-Dual [3]; agonist: LPS (TLR4) 0.1 ug/mL): 1.6 | NF-kB SEAP reporter activity (RAW-Dual [3]; [4]): 0.991 | NF-kB SEAP reporter activity (RAW-Dual [3]; [5]): 1.22 | NF-kB SEAP reporter activity (RAW-Dual [3]; [6]): 1.39

CC(C)CCN1c2nc(Nc3cc(F)c(O)c(F)c3)ncc2N(C)C(=O)C1C (stereo not given)
NF-kB SEAP reporter activity (RAW-Dual [2]; [7]): 2.84 | NF-kB SEAP reporter activity (RAW-Dual [2]; [8]): 2.55

O=C(Nc1cc(C(F)(F)F)ccc1N1CCN(Cc2ccccn2)CC1)c1ccc(-c2ccncc2)o1
NF-kB SEAP reporter activity (RAW-Dual [2]; [7]): 0.609 | NF-kB SEAP reporter activity (RAW-Dual [2]; [8]): 1.03

Oc1c(F)cc(-c2cnccc2-c2ccc(N3CCOCC3)cc2)cc1F (library stock concentration (final ~1000-fold dilution): 10 mM)
NF-kB SEAP reporter activity (RAW-Dual [3]; agonist: LPS (TLR4) 0.1 ug/mL): 1.12 | NF-kB SEAP reporter activity (RAW-Dual [3]; [4]): 0.913 | NF-kB SEAP reporter activity (RAW-Dual [3]; [5]): 0.947 | NF-kB SEAP reporter activity (RAW-Dual [3]; [6]): 0.73

CNC(=O)C(NC(=O)C(CC(C)C)C(O)C(=O)NO)C(C)(C)C (stereo not given) (library stock concentration (final ~1000-fold dilution): 10 mM)
NF-kB SEAP reporter activity (RAW-Dual [3]; agonist: LPS (TLR4) 0.1 ug/mL): 1.09 | NF-kB SEAP reporter activity (RAW-Dual [3]; [4]): 1.01 | NF-kB SEAP reporter activity (RAW-Dual [3]; [5]): 1.04 | NF-kB SEAP reporter activity (RAW-Dual [3]; [6]): 1.01

CC(C)CCN1c2nc(Nc3cc(F)c(O)c(F)c3)ncc2N(C)C(=O)C1C (stereo not given) (library stock concentration (final ~1000-fold dilution): 10 mM)
NF-kB SEAP reporter activity (RAW-Dual [3]; agonist: LPS (TLR4) 0.1 ug/mL): 4.3 | NF-kB SEAP reporter activity (RAW-Dual [3]; [4]): 2.63 | NF-kB SEAP reporter activity (RAW-Dual [3]; [5]): 1.02 | NF-kB SEAP reporter activity (RAW-Dual [3]; [6]): 2.05

O=C(Nc1cc(C(F)(F)F)ccc1N1CCN(Cc2ccccn2)CC1)c1ccc(-c2ccncc2)o1 (library stock concentration (final ~1000-fold dilution): 10 mM)
NF-kB SEAP reporter activity (RAW-Dual [3]; agonist: LPS (TLR4) 0.1 ug/mL): 1.25 | NF-kB SEAP reporter activity (RAW-Dual [3]; [4]): 0.731 | NF-kB SEAP reporter activity (RAW-Dual [3]; [5]): 0.657 | NF-kB SEAP reporter activity (RAW-Dual [3]; [6]): 0.818

CCN(CC)CC#CCOC(=O)C(O)(c1ccccc1)C1CCCCC1.Cl (stereo not given)
NF-kB SEAP reporter activity (RAW-Dual [2]; [7]): 1.75 | NF-kB SEAP reporter activity (RAW-Dual [2]; [8]): 1.46
